Source: PubChem BioAssay (NCI)
This is part of a sample that, as a whole, favours compounds with a hit. Of some 83,000 tested, about 20% had one in any assay.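 Cells were grown in 96-well plates and exposed to the test compound at a single concentration for 48 hours; results are reported as percent growth, with values below 10 considered active.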 Unmarked numbers belong to inactive results. Active and inactive are the calls of the source.

Assays:
Assay in all cases: NCI-60 one-dose screen, 48 h (100 = growth as untreated, 0 = no growth, -100 = all killed)
Conditions in all cases: 10 µM unless noted
SR leukemia = test system: SR leukemia
RPMI-8226 leukemia = test system: RPMI-8226 leukemia
OVCAR-8 ovarian = test system: OVCAR-8 ovarian
OVCAR-5 ovarian = test system: OVCAR-5 ovarian
OVCAR-4 ovarian = test system: OVCAR-4 ovarian
SK-OV-3 ovarian = test system: SK-OV-3 ovarian
IGROV1 ovarian = test system: IGROV1 ovarian
OVCAR-3 ovarian = test system: OVCAR-3 ovarian
HS 578T breast = test system: HS 578T breast
NCI/ADR-RES ovarian = test system: NCI/ADR-RES ovarian

SMILES	growth (SR leukemia)	growth (RPMI-8226 leukemia)	growth (OVCAR-8 ovarian)	growth (OVCAR-5 ovarian)	growth (OVCAR-4 ovarian)	growth (SK-OV-3 ovarian)	growth (IGROV1 ovarian)	growth (OVCAR-3 ovarian)	growth (HS 578T breast)	growth (NCI/ADR-RES ovarian)
CCOC(=O)C1=C(N)Oc2c(sc3c(F)cccc23)C1c1ccc(O)cc1 (stereo not given)	15.3%	25.2%	44.1%	92.4%	38.4%	78.9%	48.9%	45.3%	31.9%	36.6%
O=c1[nH]c(-c2ccccc2)nc2sc3cc(O)ccc3c12	54.2%	82.3%	100%	115%	80%	97.9%	74.1%	93.4%	89%	95.5%
CC1CCN(CCOc2ccc(CNc3ccc4nc(CCC5CCCCC5)[nH]c4c3)cc2)CC1	14.4%	-15.7% (active)	43.1%	59.9%	50.4%	80.4%	43.1%	66.3%	27.5%	51%
CCOC(=O)c1c(NC(=O)c2cccc(C(F)(F)F)c2)sc2c(CN(C)C)c(O)ccc12	-2.46% (active)	-17.3% (active)	82.1%	89.5%	91.1%	101%	83.1%	98.5%	89.8%	79%
COc1cc(NS(=O)(=O)c2ccc(-c3cnc(C4CC4)o3)cc2)ccc1F	19.6%	20.2%	28.6%	36.7%	38.6%	47.4%	24.6%	-15.4% (active)	8.89% (active)	15.3%
CC(=O)c1c(C)nc(SCC(=O)Nc2cccc(O)c2)n1-c1ccc(Cl)cc1	103%	97%	99.8%	104%	89.1%	104%	99%	103%	82.1%	98.9%
Cc1cn(-c2cc(NC(=O)c3cccc(C#Cc4cccc5[nH]nc(N)c45)c3)cc(C(F)(F)F)c2)cn1	28.3%	13.8%	28.5%	28.8%	45.6%	99.4%	15.4%	75.3%	31.4%	67.1%
N#CC1=C(c2ccccc2)Nc2c(c(-c3ccc(Cl)cc3)nn2-c2ccccc2)C12C(=O)Nc1ccc(Cl)cc12 (stereo not given)	53.9%	47.4%	84%	82.6%	87.8%	90.8%	57.1%	88.1%	62.2%	87.8%
COC(=O)c1c(C)c2n(c1C)C(=O)C(c1ccccc1)=C2	102%	88.5%	79.2%	68.9%	71.2%	80.8%	-8.44% (active)	104%	103%	86.8%
CCOC(=O)Cc1cnc(N/N=C(\C)c2cc3ccccc3o2)s1	106%	98.6%	94%	99.7%	93.5%	92.1%	87.4%	107%	100%	103%
COc1ccc(-c2ccc(=O)oc2-c2cc(OC)c(OC)c(OC)c2)cc1O	0.907% (active)	9.69% (active)	14.2%	22.8%	39.8%	25.9%	3.86% (active)	-72.7% (active)	-2.33% (active)	12.9%
Cc1ccccc1/C=C/C(=O)c1cccc(OCCCOc2cccc(C(=O)/C=C/c3ccccc3C)c2)c1	25.8% [3 µM]	-23.2% [3 µM] (active)	101% [3 µM]	126% [3 µM]	84.6% [3 µM]	109% [3 µM]	102% [3 µM]	99.4% [3 µM]	99.7% [3 µM]	101% [3 µM]
Fc1cccc(Oc2ccc(Nc3ncnc4ccc(OCCCN5CCOCC5)cc34)cc2Cl)c1	20.9%	38.5%	62%	78.1%	53.5%	7.14% (active)	12.1%	45.4%	74.5%	55.1%
COc1ccc(C2=C(Nc3ccc(C(=O)Nc4ccccc4)cc3)C(=O)N(C)C2=O)cc1	66.6%	82.1%	91.5%	100%	97.4%	74.9%	97.7%	109%	110%	87%
CCC(C)N(CCNc1cc(OC)cc2cccnc12)CC(C)C (stereo not given)	85.4%	70.3%	90.9%	99.6%	16.4%	95.1%	53.6%	65.2%	110%	83.5%
